Laboratory results from PubChem BioAssay AID434970 (Sanford-Burnham Center for Chemical Genomics, 2010).
Hit rate of the full screen: of about 11,000 compounds, about 310 (2.8%) were called active. Cut-off read from the data, not from the text of the source: active = activity change below about -85%; inactive = the rest. The entries come from a sample that favours actives as a whole.

The compounds below were run on intestinal alkaline phosphatase [Mus musculus] (assay: activators of mouse IAP, confirmation, biochemical, luminescence, single concentration (AID 434970)). Details: purified mouse IAP, CDP-Star luminescence, 30 min, at 10 µM; activation factor: measured here: IAP activation factor, stronger effect = higher value; activity change, negative = activation: stronger effect = lower value.

SMILES | activation factor | activity change, negative = activation
COc1ccc2[nH]c3c(c2c1)CCN1C(=O)C(CC(=O)NCCCN(C)C)C[C@H](C(=O)N(C(C)C)C(C)C)[C@@]31C (some centres undefined) | 1.14 | -13.9% (inactive)
O=C(Nc1ccccc1)Nc1ccc(Br)c(Cl)c1 | 1.82 | -82.4% (inactive)
O=C1c2ccccc2[C@@H]2C[C@@H](O)[C@H](Nc3ccccc3Cl)CCN12 | 0.989 | 1.1% (inactive)
O=C(Cn1cnc2c(NCc3ccccc3)ncnc21)NCc1ccccc1 | 0.932 | 6.8% (inactive)
COc1ccc(CNC(=O)Cn2cnc3c(NCc4ccccc4)ncnc32)cc1 | 1.01 | -0.55% (inactive)
COc1cccc(-c2sc3cc(OC)c(OC)cc3c2-c2ccc(OCCN3CCCCC3)cc2)c1 | 1.01 | -0.55% (inactive)
CC[C@H](C)[C@@H](C(=O)NCCCCCCCCCCC(=O)N1CCN(C(=O)OC(C)(C)C)CC1)n1cc(CCCCCNC(=O)OC(C)(C)C)nn1 | 1.52 | -51.8% (inactive)
CCc1cc(Cn2nc(-c3ccccc3)cc2C(=O)NCc2cccc(C(F)(F)F)c2)on1 | 2.52 | -152% (active)
COC(=O)[C@H]1C2CCC(C(=O)OC)(CC2)[C@H]1C(=O)OC | 0.915 | 8.55% (inactive)
S=c1[nH]nc(CSc2nc3ccccc3s2)n1Cc1ccccc1 | 1.1 | -10.1% (inactive)
CC(C)CN(C(=O)COC(=O)Cn1cnc2ccccc2c1=O)C1CCS(=O)(=O)C1 (centres undefined) | 0.927 | 7.25% (inactive)
O=C(c1cc(NC(=O)C23CC4CC(CC(C4)C2)C3)cc(NC(=O)C23CC4CC(CC(C4)C2)C3)c1)N1CCCCC1 | 2.06 | -106% (active)
CCN(CC)C(=O)[C@H]1CC(CC(=O)NCCC2=CCCCC2)C(=O)N2CCc3c([nH]c4ccc(OC)cc34)[C@]12C (some centres undefined) | 1.07 | -7.45% (inactive)
CC(CCc1ccccc1)NC(=O)c1ccncc1 (centres undefined) | 0.938 | 6.2% (inactive)
CC1(C)N=C(N)NC(Nc2ccccc2)=N1 | 1.04 | -4% (inactive)
O=C(Cc1ccccc1Cl)Nc1cccc(S(=O)(=O)N2CCCCCC2)c1 | 1.61 | -60.6% (inactive)
CCCc1cc(=O)[nH]c(SCC(=O)N(C)CC(=O)Nc2ccccc2CC)n1 | 0.825 | 17.6% (inactive)
CCOc1ccccc1N(CC(=O)Nc1ccc(C)cc1)S(C)(=O)=O | 0.98 | 2.05% (inactive)
Cc1cc(C)cc(NC(=O)NC2CCN(CC(=O)Nc3cccc(Cl)c3C)CC2)c1 | 1.68 | -68.1% (inactive)
CCN1CCN(CCC(=O)Nc2cccc(OC)c2)CC1 | 0.925 | 7.45% (inactive)
CC(C)c1ccc(NC(=O)NC2CCN(CC(=O)Nc3cccc4ccccc34)CC2)cc1 | 3.72 | -272% (active)
Cc1cc2cc(CNC(=S)NCc3ccccc3)ccc2n1C | 1.2 | -20% (inactive)
COc1ccc(CC(NC(C)=O)C(=O)NC2CCN(C(=O)c3cnccn3)CC2)cc1 (centres undefined) | 0.93 | 7% (inactive)
O=C(CCS(=O)(=O)c1cccc2nonc12)NC1CCCCCC1 | 1.11 | -10.6% (inactive)
c1ccc(NC2=NCCCCS2)cc1 | 1.06 | -5.6% (inactive)
CCOC(=O)N1CCN(C(=O)Nc2ccc(Cl)cc2Cl)CC1 | 1.02 | -1.6% (inactive)

SMILES | activation factor | activity change, negative = activation
CCOC(=O)Cn1cnc([N+](=O)[O-])n1 | 0.92 | 8% (inactive)
Cc1ccc(NC(=O)c2ncn(CC(=O)NCC(C)c3ccccc3)n2)cc1C (centres undefined) | 0.995 | 0.5% (inactive)
CSc1cccc(NC(=O)Nc2ccc(Cl)cc2)c1 | 2.06 | -106% (active)
COc1ccc(-c2noc(CCC(=O)N3CCN(c4ccc(C(F)(F)F)cc4)CC3)n2)cc1 | 1.05 | -4.65% (inactive)
Clc1ccc2nc(C3CCN(Cc4nnnn4C4CCCCC4)CC3)[nH]c2c1 | 1.15 | -14.6% (inactive)
FC(F)Sc1ccc(NC(=S)NC2CCCC2)cc1 | 1.23 | -22.6% (inactive)
COc1cc(NC(=O)C(Cc2ccccc2)n2cccc2)cc(OC)c1 (centres undefined) | 1.12 | -12.3% (inactive)
CCOc1ccc(-c2cc(CCCC(=O)NCCc3ccccc3)no2)cc1 | 1.07 | -6.9% (inactive)
COc1ccc(C2C(C(=O)N3CCN(c4ccccc4F)CC3)c3ccccc3C(=O)N2C)cc1 (centres undefined) | 1.09 | -9.15% (inactive)
COc1ccccc1NC(=S)NCCC(c1ccccc1)c1ccccc1 | 1.39 | -38.9% (inactive)
CCN(CC)C(C(=O)Nc1ccc(C(C)C)cc1)c1ccc2c(c1)OCO2 (centres undefined) | 1.48 | -48.4% (inactive)
COc1ccc(NS(=O)(=O)c2ccc(OC)c(OC)c2)cc1OC | 0.945 | 5.5% (inactive)
CCN(C1CCCCC1)S(=O)(=O)c1cc(C)ccc1OC | 1.04 | -4.35% (inactive)
O=C(Nc1ccccc1-c1ccccc1)NC1CC2CCCC(C1)N2Cc1ccc(F)cc1 (centres undefined) | 3.7 | -270% (active)
CCCN1C2CCCC1CC(NC(=O)Nc1cccc(C(C)=O)c1)C2 (centres undefined) | 1.05 | -5.35% (inactive)
OC[C@@H]1[C@@H](c2ccccc2)C(c2ccc(F)cc2)=NN1c1ccccc1 | 1.65 | -64.5% (inactive)
O=C(NCC1CCN(Cc2ccccc2Cl)CC1)Nc1cccc(Cl)c1 | 1.77 | -77.5% (inactive)
O=C(Nc1ccc2c(c1)nc1n2CCOC1)c1ccco1 | 1.29 | -29.5% (inactive)
CCc1ccc(NC(=S)NC2CC3CCCC(C2)N3Cc2ccccc2)cc1 (centres undefined) | 2.7 | -170% (active)
C#CCOCCOCCOCCNc1nc(N2CCN(C(=O)CCCCCCCCCCNC(=O)[C@H]([C@@H](C)CC)n3cc(CCCCN=C(N)N)nn3)CC2)nc(N2CCN(C(=O)CCCCCCCCCCNC(=O)[C@H](CCCN=C(N)N)n3cc(C[C@@H](C)CC)nn3)CC2)n1 | 9.52 | -852% (active)
CCOc1ccccc1N1CCN(S(=O)(=O)c2ccc3c4c(cccc24)C(=O)N3)CC1 | 0.442 | 55.8% (inactive)
CCOC(=O)c1ccc(NC(=O)Nc2ccc3c(c2)OCCO3)cc1 | 2.06 | -106% (active)
C#CCOCCOCCOCCNc1nc(N2CCN(C(=O)CCCCCCCCCCNC(=O)[C@H]([C@@H](C)CC)n3cc(CCCCCN)nn3)CC2)nc(N2CCN(C(=O)CCCCCCCCCCNC(=O)[C@H](CO)n3cc(CCCCCN)nn3)CC2)n1 | 2.51 | -151% (active)
CCc1ccc(NC(=O)C2CC(=O)N(C(C)C)C2)cc1 (centres undefined) | 0.925 | 7.45% (inactive)
Cc1ccc(NC(=O)C2CCN(C(=O)NC3CCCCC3)CC2)cc1Cl | 1.21 | -20.9% (inactive)
CCCN=C1N(CC)C[C@@H]2[C@@H]3C(=O)N(Cc4ccccc4)C(=O)[C@@H]3[C@](Cc3ccccc3)(C(=O)OC)N12 | 1.07 | -7.35% (inactive)

SMILES | activation factor | activity change, negative = activation
Cc1ccc(-c2nnn(CC(=O)NC3CCN(Cc4ccccc4)CC3)n2)cc1 | 1.04 | -4.25% (inactive)
CNC(=O)/C(C#N)=C/c1ccc(-c2ccc(OC)cc2[N+](=O)[O-])o1 | 0.891 | 10.9% (inactive)
CC(C)(C)c1n[nH]c(=S)n(N)c1=O | 1.04 | -4.25% (inactive)
CCCC(=O)NC(=S)Nc1ccccc1C(F)(F)F | 0.974 | 2.55% (inactive)
NC(=O)C1CCN(c2ncnc3c(-c4ccccc4)nsc23)CC1 | 0.947 | 5.35% (inactive)
N#CCCn1c(=S)[nH]c2ccccc21 | 0.98 | 2% (inactive)
CC(C)Oc1cccc(C(=O)Nc2ccc(N3CCN(S(C)(=O)=O)CC3)cc2)c1 | 1.1 | -10.2% (inactive)
CS(=O)(=O)Nc1ccccc1C(=O)c1ccccc1 | 1.04 | -3.7% (inactive)
COc1ccccc1NS(=O)(=O)c1cccc(NC(=O)Nc2ccc(Cl)cc2)c1 | 1.92 | -92.2% (active)
CCN(CC)S(=O)(=O)c1ccc(NC(=O)Nc2cccc(C(F)(F)F)c2)cc1 | 2.03 | -103% (active)
Cc1cc(C)nc(SCc2nnc(SCC(=O)Nc3ccccc3C)n2Cc2ccco2)n1 | 0.974 | 2.65% (inactive)
CCOc1ccc(C2N(c3cc(C)on3)C(=O)C3CCCN32)cc1OC (centres undefined) | 1.05 | -5.3% (inactive)
C=CCONC(=O)Cc1ccccc1 | 1.1 | -9.55% (inactive)
COc1ccc(NC(=O)Nc2ccc3c(c2)C(=O)N([C@H](C)CO)C[C@H](C)[C@@H](CN(C)S(=O)(=O)c2ccccc2)O3)cc1 | 1.98 | -97.7% (inactive)
N#CCc1ccc(NC(=O)Nc2cccc3ccccc23)cc1 | 1.89 | -89.1% (inactive)
O=C(Nc1ccccc1)Nc1ccc(Cl)c(S(=O)(=O)N2CCOCC2)c1 | 1.53 | -53.4% (inactive)
COCc1ccc(CN2CCC(C(=O)Nc3cccc(-c4cccc(Cl)c4)c3)CC2)o1 | 4.36 | -336% (active)
Cc1nn(Cc2c(Cl)cccc2Cl)c(C)c1NC(=O)c1cn(-c2ccccc2)nc1-c1ccccc1 | 1.74 | -73.8% (active)
C[C@H](CO)N1C[C@H](C)[C@H](CN(C)Cc2ccccc2)Oc2ccc(NC(=O)Nc3ccc(F)cc3)cc2C1=O | 1.54 | -53.5% (inactive)
FC(F)(F)c1nnc2sc(-c3cccs3)nn12 | 0.967 | 3.3% (inactive)
Cc1nc(CC(=O)Nc2nc(-c3ccccc3)cs2)cs1 | 0.961 | 3.9% (inactive)
O=C(Nc1cccc(Cl)c1)Nc1nc(-c2ccccc2)cs1 | 2.16 | -116% (active)
COc1ccccc1[C@H]1C(c2ccccc2)=NN(c2ccccc2)[C@@H]1CO | 1.99 | -99.2% (active)
CCn1nnnc1SCC(=O)Nc1cc(C)on1 | 0.966 | 3.35% (inactive)
COc1ccc(C2CC(c3ccccc3)n3nnnc3N2)cc1 (centres undefined) | 1.15 | -14.9% (inactive)
